Format in all cases: functional
Test [1] concerns Plasmodium falciparum. The test is described as follows: GSK_TCMDC: Inhibition of Plasmodium falciparum 3D7 in whole red blood cells, using parasite LDH activity as an index of growth. Test compounds present at 2uM.
Test [2] concerns Plasmodium falciparum. Briefly: GSK_TCMDC: Inhibition of Plasmodium falciparum Dd2 in whole red blood cells, using parasite LDH activity as an index of growth. Test compounds present at 2uM.
For a further test, the system named is HepG2. Briefly: GSK_TCMDC: Percent inhibition of human HepG2 cell line. Test compounds present at 10uM.

This note sets out measurements from ChEMBL document CHEMBL1157539, “Thousands of chemical starting points for antimalarial lead identification” (Nature, 2010).

In the case of `CN1CCCC(OC(=O)c2ccccc2)C1` (stereo not given), the Inhibition with Plasmodium falciparum [1] was 100%; in the test with Plasmodium falciparum [2], 0%; in the test on HepG2 it was 4%.

As to `Cn1cnnc1Sc1ccc(CN2CCOc3ccc(C4=CCCCC4)cc3C2)o1`, the Inhibition with Plasmodium falciparum [1] is listed as 98%; with Plasmodium falciparum [2] it was 97%; in the test with HepG2 it was 1%.

Regarding `CN(C)CCN(C)Cc1cccc(-c2ccc3c(Nc4ccc(F)cc4Cl)ccnc3c2)c1`, the Inhibition amounted to 100% in the test with Plasmodium falciparum [1], 100% in the test on Plasmodium falciparum [2] and 53% with HepG2.

Turning to `Clc1ccc(-c2cc(-c3csc(Nc4ccncc4)n3)on2)cc1`, the Inhibition with Plasmodium falciparum [1] was determined as 100%; with Plasmodium falciparum [2], 99%; with HepG2, 1%.

For `CC(=O)c1sc(NC(=O)Nc2ccc(C)cc2C)nc1C`, the values for the Inhibition with Plasmodium falciparum [1], in the test with Plasmodium falciparum [2] and in the test on HepG2 were 96%, 68% and 5%, respectively.

For the molecule `CC(=O)Nc1nc(C(=O)Nc2cccc(-c3ccc(-c4nc5cccc(C)c5[nH]4)cc3)c2)cs1`, the Inhibition with Plasmodium falciparum [1] was 100%; in the test on Plasmodium falciparum [2], 61%; in the test with HepG2, 100%.

As for `Cc1ccc(O)c(C(=O)c2cnc3c(c2)c(-c2ccc(F)cc2)c(C#N)c(=O)n3C)c1`, the Inhibition in the test on Plasmodium falciparum [1] stood at 93%; with Plasmodium falciparum [2], 56%; in the test with HepG2, 17%.

For `Clc1ccc2c(NN=Cc3cccnc3)ccnc2c1`, the figures for the Inhibition in the test with Plasmodium falciparum [1], in the test on Plasmodium falciparum [2] and in the test on HepG2 were 100%, 86% and 0%, respectively.

With `Nc1cccc(CNCc2cccc(-c3cccc(-c4nc5cc(F)ccc5[nH]4)c3)c2)c1.O=C(O)C(F)(F)F`, the results for the Inhibition in the test on Plasmodium falciparum [1], in the test on Plasmodium falciparum [2] and in the test on HepG2 were 100%, 82% and 5%, respectively.

Turning to `COc1cccc(C2CCN(CCN3CCC(NC(=O)c4ccc(-c5ccc(C(F)(F)F)cc5)cc4)CC3)CC2)c1`, the Inhibition with Plasmodium falciparum [1] worked out at 99%; in the test with Plasmodium falciparum [2], 99%; with HepG2, 46%.

As for `Cc1cccc2nc(-c3ccc(-c4cccc(NC(=O)C(C)CN5CCN(C)CC5)c4)cc3)[nH]c12` (stereo not given), the Inhibition is on record as 98% in the test with Plasmodium falciparum [1], 51% in the test with Plasmodium falciparum [2] and 5% with HepG2.

Take `COc1ccc(-c2ccc(NC(=O)c3ccc(Cl)cc3)cc2)cc1CN1CCC(O)CC1.O=C(O)C(F)(F)F`: the Inhibition in the test with Plasmodium falciparum [1] turned out to be 89%; with Plasmodium falciparum [2], 15%; in the test on HepG2, 20%.

As to `Nc1nccc2ccc(-c3ccc(NC(=O)Nc4cc(C(F)(F)F)ccc4F)cc3)cc12.O=C(O)C(F)(F)F`, the Inhibition in the test with Plasmodium falciparum [1] stood at 100%; in the test on Plasmodium falciparum [2], 100%; in the test with HepG2, 99%.

Take `COc1ccc(-c2cccc(NC(=O)c3ccc(Cl)cc3)c2)cc1CN1CCC(O)CC1.O=C(O)C(F)(F)F`: the values for the Inhibition in the test on Plasmodium falciparum [1], with Plasmodium falciparum [2] and in the test with HepG2 were 100%, 43% and 51%, respectively.

For the molecule `CCOc1cc(C(=O)NCCN(C(C)C)C(C)C)ccc1-c1nc2cc(Cl)ccc2[nH]1`, the Inhibition was determined as 100% with Plasmodium falciparum [1], 90% in the test with Plasmodium falciparum [2] and 4% in the test on HepG2.

With `Cc1[nH]c(C)c(-c2ccc(Nc3ccc(C(F)(F)F)cn3)cc2)c(=O)c1Br`, the results for the Inhibition in the test with Plasmodium falciparum [1], in the test with Plasmodium falciparum [2] and with HepG2 were 99%, 98% and 30%, respectively.

For the molecule `CS(=O)(=O)O.FC(F)(F)COc1ccc2ccccc2c1CNCCCCCCNCc1c(OCC(F)(F)F)ccc2ccccc12`, the values for the Inhibition with Plasmodium falciparum [1], in the test on Plasmodium falciparum [2] and in the test on HepG2 were 100%, 95% and 99%, respectively.

`Cc1cc(=O)[nH]c(-n2nc(C)cc2NC(=O)C(c2ccccc2)c2ccccc2)n1`: the Inhibition in the test with Plasmodium falciparum [1] is 96%; with Plasmodium falciparum [2], 77%; with HepG2 it was 31%.

Turning to `Fc1ccc(Nc2ccnc3cc(-c4ccc(CN5CCOCC5)o4)ccc23)c(Cl)c1`, the Inhibition in the test on Plasmodium falciparum [1] is given as 100%; in the test with Plasmodium falciparum [2], 100%; in the test with HepG2, 42%.

As to `COC(=O)c1ccc2c(c1)nc(Nc1cccc(F)c1)n2CC(O)c1ccccn1` (stereo not given), the results for the Inhibition in the test with Plasmodium falciparum [1], in the test on Plasmodium falciparum [2] and with HepG2 were 99%, 96% and 0%, respectively.

For `COc1cccc(-c2ccc(O)c(CNCCc3cccc(F)c3)c2)n1`, the Inhibition is given as 96% with Plasmodium falciparum [1], 67% with Plasmodium falciparum [2] and 0% in the test on HepG2.

`Cn1cc(CN2CCC(OC(c3ccccc3)c3ccc(Cl)cc3)CC2)cn1` (stereo not given): the Inhibition worked out at 94% with Plasmodium falciparum [1], 61% in the test with Plasmodium falciparum [2] and 39% with HepG2.

With `O=C(Cn1c(CCc2cccc(F)c2F)nc(=O)c2cccnc21)N(Cc1ccc(-c2ccc(C(F)(F)F)cc2)cc1)C1CCN(C2CCSCC2)CC1.O=C(O)C(O)C(O)C(=O)O`, the Inhibition in the test on Plasmodium falciparum [1] came out at 100%; in the test on Plasmodium falciparum [2], 63%; in the test on HepG2 it was 49%.

As for `CN1CCN(S(=O)(=O)c2ccc3nccc(Nc4ccc(Oc5ccccc5)cc4)c3c2)CC1.Cl`, the Inhibition with Plasmodium falciparum [1] worked out at 98%; in the test on Plasmodium falciparum [2], 91%; in the test with HepG2, 0%.

As to `O=C(/C=C/c1ccc(Cl)c(Cl)c1)NCCCCCCN1CCCN(C(=O)Nc2cc(Cl)cc(Cl)c2)CC1`, the Inhibition with Plasmodium falciparum [1] stood at 98%; with Plasmodium falciparum [2], 2%; in the test on HepG2 it was 26%.

Regarding `O=C(Nc1cccc(CN2CCCN(Cc3cccc(F)c3)CC2)c1)c1ccc(Cl)c(Cl)c1.O=C(O)C(F)(F)F`, the Inhibition in the test on Plasmodium falciparum [1] turned out to be 85%; in the test on Plasmodium falciparum [2] it was 6%; in the test with HepG2, 28%.

Turning to `O=C(Nc1ccccc1F)NC1CCN(c2ccnc(Nc3ccc(F)cc3)n2)CC1`, the Inhibition is 99% in the test on Plasmodium falciparum [1], 63% with Plasmodium falciparum [2] and 13% in the test on HepG2.

With `CCc1nc2nc(C)cc(Nc3ccc(F)c(Cl)c3)n2n1`, the Inhibition with Plasmodium falciparum [1] turned out to be 90%; in the test with Plasmodium falciparum [2], 77%; with HepG2, 2%.

Consider `CC[C@H](NC(=O)c1ccc(NC(=O)OC(C)(C)C)cc1)C(=O)N[C@@H](CO)C(=O)NCCCCc1ccccc1`, for which the Inhibition in the test with Plasmodium falciparum [1] is on record as 98%; in the test with Plasmodium falciparum [2], 94%; in the test on HepG2, 0%.

Turning to `CCCCOC(=O)NCCCC[C@H](NC(=O)OC(C)(C)C)C(=O)N[C@H](C(=O)OC(c1ccccc1)c1ccccc1)[C@H]1O[C@@H](n2ccc(=O)[nH]c2=O)[C@@H]2OC(C)(C)O[C@@H]21`, the Inhibition in the test on Plasmodium falciparum [1] stood at 87%; in the test with Plasmodium falciparum [2], 65%; with HepG2 it was 7%.

Usually Inhibition stands for the drop in the measured response relative to a control, in per cent. A low value points to a weak effect.
